Screening results deposited in PubChem BioAssay by several laboratories.
The list is not random: actives were taken first. Their share in the collection is about 2%.
NPR1 activator = GC-A stimulated cGMP production enhancers – HEK293 GC-A cells, cGMP TR-FRET, EC30 ANP, primary screen; 0% at EC30 ANP, 100% saturating ANP; activation, % at 10 µM; hit rate 0.14% among 370,000; AID 1671463, 2021; in the data active = activation above about 40%
FAS TE block = FAS thioesterase domain inhibitors, primary screen, biochemical, fluorescence intensity, uHTS | Fatty acid synthase (Homo sapiens), P49327 | recombinant FAS-TE, OMFH fluorogenic substrate, fluorescence endpoint | inhibition, % at 15 µM | hit rate 0.67% among 360,000 | AID 602261, 2012;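 active = compounds whose normalised, plate-corrected inhibition of enzyme fluorescence in the single-dose primary screen is 50% or more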;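 note: 0% = DMSO with enzyme and 100% = substrate without enzyme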
ADAM10 inh = human ADAM10 inhibitors, primary screen, biochemical, QFRET, HTS; inhibition, % at 7 µM; hit rate 0.62% among 370,000; recombinant ADAM10, EDANS/DABCYL FRET peptide cleavage, 3 h; Disintegrin and metalloproteinase domain-containing protein 10 (Homo sapiens), O14672;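 active = inhibition above a per-campaign cutoff equal to the mean of compounds falling between control-based bounds plus 3 SD, cut at about 20% in these data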;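 note: 0% = DMSO wells while the 100% control is not disclosed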
GC-B act = human GC-B receptor activators, primary screen, HEK293 GC-B cells, cGMP TR-FRET, EC30 CNP; Atrial natriuretic peptide receptor 2 (Homo sapiens), P20594; 0% at EC30 CNP, 100% saturating CNP; activation, % at 10 µM; hit rate 0.11% among 370,000;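 active = activation at 10 µM reaching about 35% in either raw or pattern-adjusted values, limit read from the data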
Target sequence (P20594 whole entry, looked up): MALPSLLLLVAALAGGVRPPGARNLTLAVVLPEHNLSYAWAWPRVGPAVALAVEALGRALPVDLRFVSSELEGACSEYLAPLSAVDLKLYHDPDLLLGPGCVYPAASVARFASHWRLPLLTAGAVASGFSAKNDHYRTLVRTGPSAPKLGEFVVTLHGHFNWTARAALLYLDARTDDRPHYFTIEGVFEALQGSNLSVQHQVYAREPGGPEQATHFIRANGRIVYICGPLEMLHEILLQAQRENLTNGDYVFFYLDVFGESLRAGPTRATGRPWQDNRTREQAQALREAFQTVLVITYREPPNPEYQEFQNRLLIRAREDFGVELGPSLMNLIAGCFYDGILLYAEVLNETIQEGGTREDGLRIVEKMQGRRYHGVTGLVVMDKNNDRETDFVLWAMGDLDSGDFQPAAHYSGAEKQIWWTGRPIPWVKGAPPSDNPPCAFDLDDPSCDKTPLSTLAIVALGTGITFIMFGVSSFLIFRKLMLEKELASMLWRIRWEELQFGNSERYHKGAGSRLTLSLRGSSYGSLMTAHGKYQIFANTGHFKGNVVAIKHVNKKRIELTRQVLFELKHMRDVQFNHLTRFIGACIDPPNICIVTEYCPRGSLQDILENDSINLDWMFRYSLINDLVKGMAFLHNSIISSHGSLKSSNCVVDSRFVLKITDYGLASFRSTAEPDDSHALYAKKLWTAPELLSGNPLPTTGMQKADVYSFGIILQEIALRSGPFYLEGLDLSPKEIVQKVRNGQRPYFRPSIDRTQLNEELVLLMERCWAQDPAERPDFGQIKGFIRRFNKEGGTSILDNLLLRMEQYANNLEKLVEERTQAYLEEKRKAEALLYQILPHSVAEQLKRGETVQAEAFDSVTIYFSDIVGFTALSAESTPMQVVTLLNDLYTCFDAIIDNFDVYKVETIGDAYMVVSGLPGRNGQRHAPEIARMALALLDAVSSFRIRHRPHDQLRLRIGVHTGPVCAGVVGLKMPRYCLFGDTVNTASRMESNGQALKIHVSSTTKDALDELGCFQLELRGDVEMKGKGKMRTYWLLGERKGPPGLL
ADAM17 inh = ADAM17 inhibitors, primary screen, biochemical, QFRET | inhibition, % at 6.95 µM | hit rate 0.83% among 370,000 | recombinant ADAM17, EDANS/DABCYL FRET peptide cleavage | Disintegrin and metalloproteinase domain-containing protein 17 (Homo sapiens), P78536;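 active = inhibition above the mean of compounds lying between control limits plus 3 SD, set per campaign, cut at about 8.5% in these data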;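 note: 0% = DMSO-only wells as the low control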
Active calls of the source: *; i = inactive; / = no result given.

SMILES	NPR1 activator	FAS TE block	ADAM10 inh	GC-B act	ADAM17 inh
COC(=O)c1ccc2nc(-c3ccco3)c(Cc3cccc(F)c3)n2c1	29	-9	-58	42*	-23
CCC1(O)C(=O)OCc2c1cc1n(c2=O)Cc2cc3cc(O)ccc3nc2-1 (centres undefined)	56*	-24	i	0	-219
O=C(NCCc1cccs1)C1CC(c2cccc([N+](=O)[O-])c2)=NO1 (centres undefined)	2	42	-5	2	-4
Cc1cc(-c2nnc(SCC(=O)Nc3cccc4ccccc34)n2N)n[nH]1	5	/	-9	-9	-3
CC1=C(C(=O)N2CCOCC2)C(c2cccc3ccccc23)NC(=S)N1 (centres undefined)	3	-7	2	3	-2
CCCC(=O)Nc1nc2c(C)c(Cl)ccc2s1	43*	0	-3	-3	-2
CC(C)(C)NC(=O)C[C@H]1C[C@H](C(=O)N2CCOCC2)[C@@]2(CCC3CCCC3)c3[nH]c4cc(-c5ccco5)ccc4c3CCN2C1=O	/	58*	/	/	/
CC(C)(C)C(=O)Cn1ncc(Cl)c(Cl)c1=O	42*	-9	-4	-8	-1
CC1(C)Cc2c(c(N3CCOCC3)nc3sc4c(NCc5ccccc5)nnnc4c23)CS1	47*	14	-8	50*	-4
C[C@H](CO)N1C[C@H](C)[C@@H](CN(C)C(=O)Nc2ccc(C(F)(F)F)cc2)Oc2c(NC(=O)Nc3ccc(C(F)(F)F)cc3)cccc2C1=O	-6	79*	29*	-1	12*
O=C1C(Cl)=C(N2CCCCC2)C(=O)C(Cl)=C1c1cnc(N2CCCCC2)s1	/	78*	/	/	/
CN(Cc1ccccc1)C(=O)OCc1cn(Cc2ccc(C(F)(F)F)cc2)nn1	0	/	7	8	1
COc1ccc(OC)c(/C=N/N(C)c2ccccc2)c1	1	22	11	-6	4
NC(=O)c1ccnc2c(O)cccc12	0	-8	1	3	-6
O=C(N1CCOCC1)N1CC[C@H]2[C@H](CCCN2Cc2cc(F)cc(F)c2)C1	0	/	3	-1	0
N#C[C@H](N)[C@H]1O[C@@H](n2ccc(=O)[nH]c2=O)[C@H](O)[C@@H]1O	0	/	-44	1	-7
Cc1ccc(-c2nnc(SCc3ccc([N+](=O)[O-])cc3)n2-c2ccccc2)cc1	-11	/	1	-5	0
CN(C)S(=O)(=O)c1cccc(COC(=O)c2cc([N+](=O)[O-])ccc2N2CCOCC2)c1	7	34	3	-4	-5
CCCn1cnc2c(=S)nc(N)[nH]c21	43*	-3	-13	44*	-3
CCN(CC)C(=O)CC[C@@H]1CC[C@]2(CCCN(Cc3ccc(Cl)cc3)C2)O1	2	/	-3	-7	-1
COC(=O)c1ccc2nc(-c3ccco3)c(Cc3ccc(C)cc3)n2c1	44*	8	-173	52*	-58
C[N+]1(CCC(=O)c2ccccc2)CCCCC1	73*	-11	-6	0	-5
CC1=C(C(=O)N2CCOCC2)C(c2ccc(-c3ccccc3)cc2)NC(=S)N1 (centres undefined)	79*	0	3	70*	-2
CC(=O)c1sc(-c2ccccc2Cl)nc1C	2	-3	4	-3	-1
CNC(=O)/C(C#N)=C\c1cc(C)n(-c2ccc(N3CCOCC3)cc2)c1C	8	-1	-17	2	-7
SMILES	NPR1 activator	FAS TE block	ADAM10 inh	GC-B act	ADAM17 inh
C=CCn1c(C)cc(C(=O)CN2NS(=O)(=O)c3ccccc3C2=O)c1C	-1	1	2	-7	-1
O=C(Nc1nc2c(F)cc(F)cc2s1)C1CCN(C(=O)c2ccc(F)cc2)CC1	68*	-3	1	-7	-8
CCCCCn1cnc2c(=S)nc(N)[nH]c21	75*	-6	-1	81*	-5
CCOc1cc(/C=C2/C(=O)ON=C2C)ccc1OCc1ccccc1F	43*	-11	-11	40*	-1
COc1ccc(OC)c(S(=O)(=O)N2CCC(c3cn4ccccc4n3)CC2)c1	-2	/	-293	-2	-76
COc1ccc(CNc2nn3c(-c4cccc(C(=O)N(C)C)c4)cnc3s2)cc1	22	-3	0	27	2
CC(C)CNc1nnnc2c1sc1nc(N3CCOCC3)c3c(c12)CC(C)(C)SC3	52*	27	-16	40*	1
CCS(=O)(=O)c1ncc(Cl)c(C(=O)Nc2ccc(S(=O)(=O)N3CCC(C)CC3)cc2)n1	41*	48	-6	31	-3
CCOc1ccc(N(CC(=O)NCc2ccco2)C(=O)CCC(=O)Nc2nccs2)cc1	0	-3	5	-9	1
CCOC(=O)[C@]12CCCCC/C=C\1N(CCc1ccc(Cl)cc1)C(=O)[C@H]2CC(=O)NCCCN1CCCC1=O	-1	/	0	0	1
Clc1ccc([C@H]2OC[C@@]3(CNCCN4CCOCC4)CS[C@H](c4ccc(Cl)cc4)N23)cc1	-20	/	4	-17	1
CC1(C)Cc2c(C#N)c(SCc3ccccc3)nc(N3CCOCC3)c2CO1	21	16	5	52*	1
CCNc1nc2c(c(=O)n(Cc3ccccc3)c(=O)n2C)n1Cc1ccccc1	40	5	3	40*	-3
COc1ccc(OC)c(-c2cc(C3CCN(c4cc(Cl)nc(N)n4)CC3)[nH]n2)c1	-1	5	4	0	0
N#CC1(Nc2ccc(-c3ccc(NC4(C#N)CCCC4)cc3)cc2)CCCC1	-10	10	22*	-6	19*
CCOC(=O)N1CCN(C(=O)C2CCN(C(=O)c3ccccc3C)CC2)CC1	41*	6	-6	18	-1
COc1ccc(NC(=O)CN(C)C(=O)c2cn(-c3ccccc3)nc2-c2ccc(F)cc2)cc1	-1	20	7	-4	7
